Screens (PubChem)
ROCK2 blocker = inhibitors of human Rho kinase 2; purified ROCK2, Kinase-Glo ATP depletion luminescence; inhibition, % at 6 µM; 60,000 tested, 0.35% active;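 active means inhibition above the screen-wide mean inhibition plus 3 SD, cut at about 18% in these data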;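 further: plate controls were DMSO wells for no effect and Y-27632 control wells after no-enzyme background subtraction for full effect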
Target sequence (O75116 whole entry, looked up): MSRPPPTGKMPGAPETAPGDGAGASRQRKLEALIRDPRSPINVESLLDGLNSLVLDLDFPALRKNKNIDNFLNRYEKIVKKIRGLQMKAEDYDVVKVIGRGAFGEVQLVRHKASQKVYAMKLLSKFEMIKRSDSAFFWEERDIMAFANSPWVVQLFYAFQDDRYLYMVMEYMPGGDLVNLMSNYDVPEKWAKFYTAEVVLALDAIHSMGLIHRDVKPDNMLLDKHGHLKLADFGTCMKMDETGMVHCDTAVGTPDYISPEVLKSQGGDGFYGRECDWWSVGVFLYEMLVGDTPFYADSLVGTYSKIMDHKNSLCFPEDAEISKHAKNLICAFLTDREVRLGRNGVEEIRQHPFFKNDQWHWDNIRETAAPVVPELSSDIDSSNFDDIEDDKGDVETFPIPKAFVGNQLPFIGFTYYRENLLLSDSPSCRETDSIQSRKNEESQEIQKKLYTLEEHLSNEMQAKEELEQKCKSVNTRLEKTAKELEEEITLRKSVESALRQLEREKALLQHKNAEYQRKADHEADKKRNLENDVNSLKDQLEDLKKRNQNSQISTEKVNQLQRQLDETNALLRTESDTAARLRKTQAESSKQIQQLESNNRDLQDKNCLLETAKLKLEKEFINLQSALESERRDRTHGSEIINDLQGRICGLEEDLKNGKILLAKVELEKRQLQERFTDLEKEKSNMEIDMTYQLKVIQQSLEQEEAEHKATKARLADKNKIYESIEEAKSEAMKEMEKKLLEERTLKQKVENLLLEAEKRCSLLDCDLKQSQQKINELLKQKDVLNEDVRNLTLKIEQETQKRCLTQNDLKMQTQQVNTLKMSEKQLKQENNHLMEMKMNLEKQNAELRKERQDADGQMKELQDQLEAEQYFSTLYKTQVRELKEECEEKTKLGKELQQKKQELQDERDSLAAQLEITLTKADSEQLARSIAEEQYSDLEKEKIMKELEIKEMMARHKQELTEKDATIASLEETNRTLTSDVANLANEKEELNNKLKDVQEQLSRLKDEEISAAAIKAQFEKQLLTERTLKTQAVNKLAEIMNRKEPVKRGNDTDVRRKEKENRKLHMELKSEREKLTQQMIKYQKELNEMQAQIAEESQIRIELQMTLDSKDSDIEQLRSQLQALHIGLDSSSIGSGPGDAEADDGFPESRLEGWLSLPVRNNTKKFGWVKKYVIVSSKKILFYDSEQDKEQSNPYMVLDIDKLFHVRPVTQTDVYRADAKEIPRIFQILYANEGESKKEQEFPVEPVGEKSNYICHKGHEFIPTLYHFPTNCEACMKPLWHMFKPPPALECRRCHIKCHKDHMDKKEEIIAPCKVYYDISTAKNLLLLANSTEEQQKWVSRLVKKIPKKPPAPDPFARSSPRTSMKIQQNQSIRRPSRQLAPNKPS
D1 allo mod = allosterically modulates the human D1 dopamine receptor; P21728; 58,000 tested, 5.9% active; B-score at 10 µM; HEK293 D1, CRE-luciferase, dopamine EC30 potentiation; actives deviate in either direction; AID 641;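 active means luminescence count or its row- and column-corrected plate score outside the 99.7% band of the plate's sample wells, on either side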
hDAT+cocaine = human DAT dopamine uptake with cocaine, either direction; B-score at 10 µM; 110,000 tested, 1.3% active; LLC-PK1 hDAT cells, [14C]-dopamine uptake with cocaine IC80; actives deviate in either direction; Q01959; AID 449768;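 active means Z score or B-score, a plate-position-corrected score, falls beyond the plate's 99.7% confidence bounds, in either direction; inactive means both scores lie inside the 99.7% bounds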;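 further: scored against the spread of the other compound wells on the same plate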
PKA kinase inh = PKA (human) kinase inhibition; P17612; PKA Kemptide phosphorylation, Kinase-Glo ATP luminescence; inhibition, % at 6 µM; 65,000 tested, 0.1% active; AID 524;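 active means inhibition above the screen-wide mean inhibition plus 3 SD, cut at about 21% in these data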
JNK3 inh = blocks human JNK3 kinase activity; purified JNK3 kinase activity, HTS; inhibition, % at 8 µM; P53779; 60,000 tested, 0.61% active; AID 746; in the data active means inhibition above about 17%;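 further: 0% = DMSO and 100% = reference inhibitor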
* = called active by the depositor; / = no result shown. This excerpt belongs to a sample that is enriched for hits.

SMILES | ROCK2 blocker | D1 allo mod | hDAT+cocaine | PKA kinase inh | JNK3 inh
Cc1cc(=O)oc(C)c1C(=O)NCC(C)NC(=O)c1c(C)cc(=O)oc1C (configuration not stated) | -1 | / | 3.2* | -5 | 1
CCCCC(CC)C(=O)NCCCN1CCN(CCCNC(=O)C(CC)CCCC)CC1 (configuration not stated) | 9 | -0.78 | 0.02 | 8 | 3
CCN(CC)C(=O)CC(c1ccc2c(c1)OCO2)c1c(OC)cc(OC)c2ccc(=O)oc12 (configuration not stated) | / | / | 2.7* | / | /
COc1ccc(-n2c(C)cc(C(=O)Cn3c(NCCO)nc4ccccc43)c2C)cc1 | 4 | -0.39 | 2.1* | 7 | -1
Nc1c(C(=O)NCC2CCCO2)c2nc3ccccc3nc2n1-c1ccccc1 (configuration not stated) | 2 | -1.6 | 0.45 | 3 | 1
COC(=O)CN=C1OC(=O)N2C(=O)C3=C4[C@@H](C[C@H]5C(=O)N(c6ccccc6)C(=O)[C@H]5[C@H]4[C@@]12Cc1ccccc1)[C@H]1C(=O)N(c2ccccc2)C(=O)[C@H]1[C@H]3C | / | / | 0.12 | / | /
CCN(CC)S(=O)(=O)c1ccc(Br)c(OC)c1 | 1 | / | -0.7 | -2 | -3
O=c1c2ccccc2ncn1Cc1nc2ccccc2s1 | / | 0.025 | 0.49 | 7 | /
CC1=CC(C)(C)N(S(=O)(=O)c2ccc(C)cc2)c2cc(C)ccc21 | / | / | -2* | / | /
CC(C)C(=O)Nc1ccc(-c2nc3cccnc3o2)cc1 | 1 | -3.2* | -0.68 | -1 | 3
Cn1c(=O)cc(OCC(=O)NCCCN2CCN(c3cccc(Cl)c3)CC2)c2ccccc21 | 6 | -5.3* | -0.25 | 1 | -5
Fc1ccc2c(Cl)c(-c3nnc(-c4cccs4)o3)sc2c1 | 4 | -6.4* | -0.092 | 12 | 6
Cc1ccc(Cl)cc1NC1=C/C(=N\S(=O)(=O)c2cccs2)c2ccccc2C1=O | / | / | -3.5* | / | /
CC(=O)Nc1sc(NC(=O)c2ccc(Cl)cc2)nc1-c1cccs1 | / | / | -0.079 | / | /
COc1cccc(C(=O)NCc2nnc(SCC(=O)Nc3nccs3)n2-c2ccccc2)c1 | 1 | -0.73 | -0.71 | 3 | -5
C=CCN1C(=O)C(CC(=O)Nc2ccccc2)SC1=Nc1ccc(S(N)(=O)=O)cc1 (configuration not stated) | / | / | -1.1 | / | /
O=C(Cn1cnc2scc(-c3ccccc3)c2c1=O)N1CCOCC1 | -3 | 1.3 | -0.052 | -3 | 2
N#Cc1cc2c(nc1SCC(=O)O)CCCC2 | / | / | -0.18 | / | /
COc1ccc(CCn2c(N)c(C#N)c3nc4ccccc4nc32)cc1OC | 4 | -0.66 | 0.38 | 6 | 5
O=S1(=O)C=C(Sc2nc3cc(Cl)ccc3o2)c2ccccc21 | 2 | -2.3* | -1 | 3 | 1
Cc1sc2nc(SCC(=O)N(C)C)[nH]c(=O)c2c1C | 2 | 0.5 | 0.42 | -1 | -4
CCOC(=O)N1CCN(CC(O)c2ccc3c(c2)CCN3)CC1 (configuration not stated) | -7 | -3.9* | 0.028 | 0 | -1
CCOc1ccc(-c2nc(CSc3nnc(C)s3)cs2)cc1OC | / | / | 1.8 | / | /
COc1ccc(C(=O)Nc2ccc(C)cn2)c(OC)c1 | / | -9.5* | -0.11 | -1 | /
CC(NC(=O)CN1CCCC1)C12CC3CC(CC(C3)C1)C2 (configuration not stated) | / | / | -5.6* | / | /
SMILES | ROCK2 blocker | D1 allo mod | hDAT+cocaine | PKA kinase inh | JNK3 inh
Nc1cc(C(=O)c2ccccc2)ccc1N1CCOCC1 | / | / | 0.46 | / | /
CCOC(=O)C1=C(C)NC(=O)NC1c1ccc(N(CC)CC)cc1 (configuration not stated) | 0 | 1.2 | 2 | 8 | 0
CC(C)N=C(NC#N)SCc1ccccc1F | -2 | 2.4 | -8.5* | 2 | -3
COc1ccc(-n2c(SCC(N)=O)nc3sc4c(c3c2=O)CCN(C)C4)cc1 | 3 | 0.46 | -1.4 | 9 | 4
Cc1cc(C(=O)CSc2nnc(-c3cccc(F)c3)n2N)c(C)n1Cc1ccc2c(c1)OCO2 | 4 | -7.8* | -0.4 | 7 | -1
C=CCOC(=O)C1=C(C)NC(=O)NC1c1ccc(OC(=O)c2ccco2)c(OC)c1 (configuration not stated) | 9 | -5.4* | 1.3 | 8 | 2
Cc1nn(C(=O)c2cc3sccc3[nH]2)c(C)c1C | 3 | -0.47 | 0.063 | 6 | 3
COc1ccc(S(=O)(=O)N2CCc3ccccc3C2)cc1OC | / | / | -0.51 | / | /
O=C(c1cc2ccccc2oc1=O)N1CCN(c2ccccn2)CC1 | 5 | -0.33 | -0.88 | 3 | -4
CCCN1Cc2cccc(C(=O)Nc3ccc(C)cc3)c2C1=O | / | / | -8* | / | /
Clc1ccc2nc(N3CCCCC3)[nH]c2c1 | 2 | -5* | 1.7 | 0 | 0
